Screening data: PubChem, Broad Institute
Env fusion inh: inhibitors of HIV-1 Env-driven cell-cell fusion, primary screen, HeLa-JRFL effector, CEM21 target cells, luciferase; inhibition, % at 12.3 µM; 360,000 compounds, 1.1% hits;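 active = mean replicate inhibition score of at least 50 and every replicate individually at or above 50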;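 also: 0% = plate neutral controls and 100% = maraviroc near 300 nM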
PGC1a acetyl inh: inhibitors of PGC1a acetylation signal, primary screen, cell-based, U2OS, AlphaScreen, inhibitor mode; AlphaScreen anti-acetyl-lysine; with virally co-expressed GCN5 acetyltransferase; 350,000 compounds, 0.17% hits; inhibition, % at 15.6 µM; AID 651687, 2012;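 active = every replicate shows inhibition of at least 40%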;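 also: 0% = neutral control wells and 100% = positive control wells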
NSD2 HMT inh: NSD2 histone methyltransferase inhibitors, primary screen, biochemical, AlphaScreen, single concentration, set 2. 310,000 compounds, 0.54% hits. Histone-lysine N-methyltransferase NSD2 (Homo sapiens), O96028. NSD2 peptide methylation, 120 min. AID 743445, 2014. inhibition, % at 12.5 µM; in the data active = inhibition above about 50%
AF4-AF9 inh: inhibitors of AF4 peptide binding to AF9, primary screen, biochemical, AlphaScreen, biotin-AF4 peptide, FLAG-AF9, single point. AID 651704, 2012. inhibition, % at 10 µM. Protein AF-9 (Homo sapiens), P42568. 350,000 compounds, 0.47% hits;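 active = every replicate reaching a set inhibition limit, whatever the replicate mean, cut at about 25% in these data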;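 also: 0% = plate neutral control median and 100% = total signal loss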
Target sequence (P42568 whole entry, looked up): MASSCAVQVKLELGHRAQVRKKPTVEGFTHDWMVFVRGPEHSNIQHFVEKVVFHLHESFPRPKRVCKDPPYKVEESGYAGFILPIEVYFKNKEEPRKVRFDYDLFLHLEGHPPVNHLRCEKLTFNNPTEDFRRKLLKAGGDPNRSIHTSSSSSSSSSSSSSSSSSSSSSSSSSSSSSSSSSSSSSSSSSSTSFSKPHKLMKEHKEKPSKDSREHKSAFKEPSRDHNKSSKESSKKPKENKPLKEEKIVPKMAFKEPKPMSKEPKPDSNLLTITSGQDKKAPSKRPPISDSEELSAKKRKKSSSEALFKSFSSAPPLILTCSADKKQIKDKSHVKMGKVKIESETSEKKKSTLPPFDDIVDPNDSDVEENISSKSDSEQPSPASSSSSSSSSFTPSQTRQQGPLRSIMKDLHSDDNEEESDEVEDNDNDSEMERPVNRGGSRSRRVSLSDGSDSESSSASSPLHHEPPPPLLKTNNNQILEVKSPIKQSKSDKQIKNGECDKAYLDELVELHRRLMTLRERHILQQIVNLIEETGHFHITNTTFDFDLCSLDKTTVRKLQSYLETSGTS
INS-1E GSIS act: GLuc luminescence reporter in INS-1E cells, primary screen for activators of glucose-dependent secretion of insulin | INS-1E GLuc reporter insulin secretion, 2-3 h | activation, % at 16.6 µM | 370,000 compounds, 0.61% hits;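 active = lowest replicate activation of at least 40%, so every replicate reaches that level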;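 also: 0% = median of neutral control wells and 100% = median of IBMX positive control wells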
The depositor's hits bear a star; . = not tested or not shown; [ ] = dose if it differs, or a comment. A selection: hits, their analogues and other compounds. The true share with any hit is near 2.1%.

SMILES | Env fusion inh | PGC1a acetyl inh | NSD2 HMT inh | AF4-AF9 inh | INS-1E GSIS act
CC(Oc1ncnc2ccccc12)C(=O)Nc1cccc(S(=O)(=O)N2CCOCC2)c1 (centres undefined) | . | 1 | -2 | 29* | 23
COc1ccc(Cc2nnc(NS(=O)(=O)c3ccc(NC(C)=O)cc3)s2)cc1 | -19 | 2 | 6 | 0 | 8
O=C(O)C1CCCN1C(=O)Oc1ccccc1 (centres undefined) | -2 | 7 | -4 | . | .
O=C(c1ccccc1F)N1C[C@@H]2[C@H](c3ccccc31)[C@H](CO)N2Cc1ccc2c(c1)OCO2 | . | -11 | . | 1 | 4
COc1ccc(Nc2nc(NCc3cccs3)nc3ccsc23)cc1OC | 3 | . | 3 | 14 | 48*
O=C(Nc1nc(COc2ccccc2)cs1)C12CC3CC(CC(C3)C1)C2 | 68* | -2 | 4 | . | -19
CCCCC1Cc2[nH]c(=S)[nH]c(=O)c2C(C(C)C)O1 (centres undefined) | -1 | . | . | -3 | 42*
CN1CCN(c2ccccc2NC(=O)C(Cc2ccccc2)n2cccc2)CC1 (centres undefined) | 77* | . | . | 5 | -37
CC=Cc1ccc2n(c1=O)C[C@H]1[C@H](CO)[C@@H](C(=O)OC)N(CCc3ccccc3)[C@@H]21 (mixture of isomers) | 60*[16.7 µM] | . | . | 0 | 9
O=C(C[C@@H]1CC[C@H]2[C@@H](COC[C@H](O)CN2S(=O)(=O)c2ccccc2)O1)NCC1CCCCC1 | . | -7 | . | 39* | 2
CN(C)C(=O)c1cccc(-c2ccc3c(c2)[C@H]2[C@H](CCN2C(=O)Cc2ccccn2)[C@@H](CO)N3C)c1 | . | -5 | . | . | -10
Cc1cccc(C)c1NC(=O)CCCSc1nnc(-c2ccc(Cl)cc2)n1-c1ccccc1 | 79* | . | -1 | -2 | 6
C=CC(=C)CC(NC)c1ccccc1 (centres undefined) | . | -3 | 5 | 28* | -17
O=C(C[C@H]1C[C@@H]2c3cc(NC(=O)Nc4ccc(F)cc4)ccc3O[C@@H]2[C@H](CO)O1)NC1CCCC1 | 15[16.7 µM] | 21 | . | 1 | 7
C#CCOCCOCCOCCNc1nc(N2CCN(C(=O)C([C@@H](C)O)n3cc([C@@H](N)CCCCN)nn3)CC2)nc(N2CCN(C(=O)[C@H](CCCCN)n3cc([C@@H](N)CC(N)=O)nn3)CC2)n1 (some centres undefined) | . | . | . | 45* | .
COc1cc(NC(=O)C2CCCO2)c(C(=O)O)cc1OC (centres undefined) | . | -20 | -5 | -18 | .
Cc1ccc(C(=O)O)cc1-c1ccc(C=C2C(=O)c3ccccc3C2=O)o1 | 25 | 9 | 55* | 0 | 14
CC(=O)NC(c1cccc(F)c1)c1nc(-c2cccc(C(C)C)c2)cs1 (centres undefined) | 8 | 100* | 0 | 5 | -25
CN(C)C(=O)CCCc1nc(-c2ccc(Cl)cc2)no1 | 55* | 3 | -1 | . | -3
c1ccc2c(N3CCCCC3)ncnc2c1 | 70* | -6 | 0 | . | .
COc1cc(OC)c(NC(=O)N2CCOCC2)cc1Cl | 5 | -1 | 1 | 3 | -3
Cc1cccc2cc(C#N)c(NCCNC(=O)NC3CCCCC3)nc12 | 9 | -7 | -11 | . | 27
O=C1c2ccccc2C(=O)c2c(NCc3cccnc3)cccc21 | -44 | 6 | 1 | . | .
O=C(Nc1cccc(F)c1)N[C@H]1CC[C@@H](CCNS(=O)(=O)c2cccc(Cl)c2)O[C@H]1CO | 96*[16.7 µM] | 2 | . | 0 | -28
O=C(c1ccc(Cl)cc1)C(Cn1cncn1)C(Sc1ccccc1)c1ccccc1 (centres undefined) | . | 61* | -12 | . | .
SMILES | Env fusion inh | PGC1a acetyl inh | NSD2 HMT inh | AF4-AF9 inh | INS-1E GSIS act
Oc1cc(O)cc(C=Cc2ccc(O)c(O)c2)c1 | -110 | . | 90* | 10 | .
Cc1ccccc1OCC(=O)Nc1ccccc1-c1ccccc1NC(=O)COc1ccccc1C | 64* | -13 | 20 | . | -35
CCOc1ccc(C(c2c(NC(=O)c3ccccc3)sc(C)c2C)N2CCN(CCO)CC2)cc1 (centres undefined) | -38 | . | -1 | 11 | -15
CC(C)=CCC/C(C)=C/CC/C(C)=C/CC/C(C)=C/CC1=C(C)C(=O)c2ccccc2C1=O | 11 | . | . | 2 | .
Cc1cc([N+](=O)[O-])ccc1N | -24 | . | 0 | -5 | 42*
COc1cccc(CNC(=O)Cn2c(=O)oc3ccccc32)c1OC | 23 | -4 | . | 0 | 8
CN1C(C(=O)Nc2cccc(O)c2)=CC(c2cccs2)=NS1(=O)=O | -2 | -1 | . | 27* | .
O=C(C[C@H]1CC[C@@H]2[C@H](COC[C@@H](O)CN2S(=O)(=O)c2cccc(Cl)c2)O1)NC1CCCC1 | . | 0 | . | 26* | 4
CC(C)(C)NC(=O)c1ccc(Sc2ccccc2)c([N+](=O)[O-])c1 | . | 81* | 7 | . | 7
COc1cccc(NC(=O)Nc2cccc(C(=O)O)c2)c1 | 71* | -10 | 1 | 0 | 2
Cc1ccc(-c2nc3ncccn3c2NC(=O)C2CC2)cc1 | . | 2 | -1 | . | .
COc1ccc(CNC(=O)C[C@H]2CC[C@@H](NC(=O)c3ccc4c(c3)OCO4)[C@@H](CO)O2)cc1 | 4[16.7 µM] | 2 | . | -1 | -4
OC(c1cc(-c2cccc(Cl)c2)nc2ccccc12)C1CCCCN1 (centres undefined) | -22 | -45 | 9 | 5 | 29
Cn1c(=O)oc2cc(S(=O)(=O)NCCC(=O)NC3CCCc4ccccc43)ccc21 (centres undefined) | . | -6 | -1 | 9 | .
C/C(=N\NC(=O)c1cc(-c2ccc(Cl)s2)[nH]n1)c1ccncc1 | 4 | 11 | -3 | 43* | 10
CCN1CCN(C2=C(NS(=O)(=O)c3ccccc3)C(=O)c3ccccc3C2=O)CC1 | -11 | . | 57* | 9 | .
COc1ccccc1Nc1nc(N)nc(CCl)n1 | -9 | -7 | 0 | -1 | 13
Cc1cc(NC(=O)c2ccccc2F)n(-c2nc3ccccc3[nH]2)n1 | -72 | -31 | -4 | . | 64*
CCCCN1C(=O)C(=O)c2cc(C)ccc21 | . | . | 11 | . | .
O=C1CC(c2ccccc2)n2nc(NC(=O)c3cccs3)nc2N1 (centres undefined) | 3 | -7 | -18 | . | .
C[C@@H]1CN([C@@H](C)CO)C(=O)c2cc(-c3ccncc3)cnc2O[C@H]1CN(C)C(=O)c1ccc(F)cc1 | 0[16.7 µM] | 5 | . | -5 | -11
Cc1cccn2c(=O)nc(SCC(=O)NCc3ccco3)nc12 | -85 | . | . | 2 | 40
